# In publication PMC4336329 (PLoS ONE, 2015):
# About 14,000 (4.5%) of roughly 310,000 compounds showed an effect of 50% or more. The effect is printed as a negative number. Many of the other results were omitted from the sample, so strong results are more common in it than they were.
# Target: human ether-à-go-go-related gene (hERG) potassium channel (human, UniProt Q12809)
# Test: primary screen, population patch clamp on CHO cells stably expressing hERG; higher = less effect of the substance
# 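Note: peak tail current of the secondary pulse compared with the same well before compound.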
# human ether-à-go-go-related gene (hERG) potassium channel, sequence (Q12809 whole entry, looked up): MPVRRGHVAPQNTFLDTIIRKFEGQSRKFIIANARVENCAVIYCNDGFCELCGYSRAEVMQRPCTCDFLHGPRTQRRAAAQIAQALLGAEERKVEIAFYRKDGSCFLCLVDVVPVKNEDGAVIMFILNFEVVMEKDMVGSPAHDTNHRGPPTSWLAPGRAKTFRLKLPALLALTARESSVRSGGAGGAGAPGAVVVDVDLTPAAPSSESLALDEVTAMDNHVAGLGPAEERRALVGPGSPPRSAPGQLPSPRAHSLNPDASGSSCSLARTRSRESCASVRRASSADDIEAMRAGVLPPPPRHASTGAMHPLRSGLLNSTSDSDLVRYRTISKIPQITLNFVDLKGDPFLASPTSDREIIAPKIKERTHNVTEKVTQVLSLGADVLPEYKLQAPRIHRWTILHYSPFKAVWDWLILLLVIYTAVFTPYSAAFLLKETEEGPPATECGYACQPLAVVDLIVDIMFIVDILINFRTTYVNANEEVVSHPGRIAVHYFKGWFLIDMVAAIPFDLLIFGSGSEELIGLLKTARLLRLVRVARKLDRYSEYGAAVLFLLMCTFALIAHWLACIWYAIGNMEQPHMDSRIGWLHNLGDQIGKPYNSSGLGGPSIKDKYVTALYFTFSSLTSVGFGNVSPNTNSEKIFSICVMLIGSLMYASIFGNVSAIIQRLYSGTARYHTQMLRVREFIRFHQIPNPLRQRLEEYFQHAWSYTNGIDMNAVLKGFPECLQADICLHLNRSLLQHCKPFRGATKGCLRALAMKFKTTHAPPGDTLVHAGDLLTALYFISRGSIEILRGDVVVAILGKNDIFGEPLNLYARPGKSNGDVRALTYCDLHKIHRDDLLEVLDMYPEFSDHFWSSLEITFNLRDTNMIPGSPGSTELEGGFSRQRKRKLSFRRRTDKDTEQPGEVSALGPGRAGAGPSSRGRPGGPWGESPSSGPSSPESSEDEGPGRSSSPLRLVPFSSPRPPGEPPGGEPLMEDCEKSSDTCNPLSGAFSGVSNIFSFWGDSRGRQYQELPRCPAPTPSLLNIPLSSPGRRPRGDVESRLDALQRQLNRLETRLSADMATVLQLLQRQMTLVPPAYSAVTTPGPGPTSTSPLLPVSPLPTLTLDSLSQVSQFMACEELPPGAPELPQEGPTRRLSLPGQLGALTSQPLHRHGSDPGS
row,SMILES,"hERG current change (%, negative = inhibition) at 10uM [%]"
1,Cc1nc2ccc([N+](=O)[O-])cc2c(=O)n1Cc1ccc(Br)cc1,7.76
2,COc1cc(/C=N/NS(=O)(=O)c2ccc(Br)cc2)ccc1O,1.58
3,O=C(c1ccc(CS(=O)Cc2ccc(Cl)cc2)o1)N1CCN(c2ccc(F)cc2)CC1 (stereo not shown),-62.1
4,CC1=C(C(=O)Nc2ccccc2)C(c2ccc3c(c2)OCO3)C2=C(CCCC2=O)N1 (stereo not shown),-14.2
5,CC1CCCN(Cc2nc3c(c(=O)n(C)c(=O)n3C)n2CC(=O)c2ccccc2)C1 (stereo not shown),-8.71
6,Cl.N=c1sccn1CC(=O)Nc1cc(S(=O)(=O)N2CCCC2)ccc1Cl,-39.5
7,COc1cccc(NC(=O)c2cc([N+](=O)[O-])ccc2NCc2cccnc2)c1,-44
8,CC(C)(C)C(=O)Nc1cc(NC(=O)C(C)(C)C)cc(C(=O)NNC(=O)c2ccncc2)c1,16.5
9,O=C(COc1ccccc1)Nc1cccc(-c2nc3ccccc3[nH]2)c1,-67
10,O=C(C1=C[C@H](C2CCCCC2)C[C@H](OCCCCO)O1)N1CCN(Cc2ccccc2)CC1,-46.4
11,COc1ccc(NC(=O)CN(C)C(=O)c2ccccc2SCC(=O)N2CCCC2)cc1,10.5
12,COc1ccc(Br)c(C(=O)N2CCN(S(=O)(=O)c3cccs3)CC2)c1,-9.75
13,Cn1c(=O)c(=O)n(C)c2cc(N3CCCC3)c(NS(=O)(=O)c3ccc(F)cc3)cc21,-16.2
14,O=C(c1cc(=O)[nH]c2ccccc12)N1CCN(c2cccc(C(F)(F)F)c2)CC1,-27.1
15,Cc1ccc(S(=O)(=O)NNC(=O)C(=O)NNS(=O)(=O)c2ccc(C)cc2)cc1,-1.99
16,O=C(NCc1cccs1)c1cc(S(=O)(=O)N2CCCCC2)ccc1Cl,5.07
17,C=CCn1c(SCC(=O)N2CCc3ccccc3C2)nc2sc(C)cc2c1=O,-7.46
18,COc1ccccc1OCCC(=O)OCC(=O)c1c(N)n(C)c(=O)n(C)c1=O,-10.3
19,CN(C)CCCN=Cc1c(O)n(Cc2ccccc2)c(=O)c2ccccc12,-64.5
20,CCOC(=O)N1CCN(C(=O)CSc2nnc(CNC(=O)c3ccccc3F)o2)CC1,6.37
21,O=C1C2CCCN2C(=O)N1CCN1CCN(CCO)CC1 (stereo not shown),-5.52
22,CCOC(=O)c1cnn(C)c1NC(=O)c1ccc(Cl)cc1Cl,-24.5

row,SMILES,"hERG current change (%, negative = inhibition) at 10uM [%]"
1,CCSCCOC(=O)C1=C(C)NC(=O)NC1c1ccc2c(c1)OCO2 (stereo not shown),-13.4
2,CCn1cc(C(=O)NCCCN2CCC(C)CC2)c(=O)c2cc(S(=O)(=O)N3CCOCC3)ccc21,-17.1
3,Cc1n[nH]c(=O)n1-c1ccc(C(C)C)cc1,18.4
4,Cn1c(=O)c(=O)n(C)c2cc(N3CCCC3)c(NS(=O)(=O)c3ccc(Cl)cc3)cc21,-44.3
5,CCOc1ccc(N=Nc2c(C)[nH]n(-c3ccccc3)c2=O)cc1,18.6
6,CCN(CC(=O)Nc1ccc2c(c1)OCO2)CC(=O)Nc1ccccc1C(F)(F)F,-14.4
7,O=C(CCOc1ccccc1)Nc1ccnn1C1CCN(CCc2ccccc2)CC1,-65.1
8,Cc1ccc(CCC(=O)Nc2ccc([N+](=O)[O-])cc2)o1,0.967
9,COc1ccc(-c2noc(CCC(=O)NCCc3ccccc3)n2)cc1,20.9
10,N[C@@]12CCc3nonc3[C@]1(O)CC(c1ccccc1)=[N+]2[O-],-0.645
11,CCn1c(=O)cc(SCC(=O)Nc2ccc(OC)c(OC)c2)c2ccccc21,-4.7
12,CC(=O)c1ccc(S(=O)(=O)N2CCN(CC(=O)Nc3ccccc3C(=O)NC3CC3)CC2)cc1,-75.4
13,Cc1cccc2cc(C#N)c(N3CCN(C)CC3)nc12,-46
14,CCn1c(CNC(=O)c2ccc(OC)c(OC)c2)nnc1SCC(=O)Nc1ccccc1,-21.5
15,O=C1CN(C(=O)c2cccc([N+](=O)[O-])c2)CC(=O)N1,13.4
16,COc1cccc(C(=O)N2CCC(CCC(=O)Nc3cccc(C)c3)CC2)c1,-28.6
17,COc1ccccc1Oc1coc2cc(OC(=O)N3CCOCC3)ccc2c1=O,-56.4
18,CCN(CC)CCN=C(C)c1c(O)n(-c2ccccc2OC)c(=O)[nH]c1=O,4.71
19,COC(=O)c1cc(Br)c(=O)n(-c2ccc(F)cc2)c1,-63.9
20,CCN(CC)S(=O)(=O)c1ccc(N2CCOCC2)c(NC(=O)COc2ccccc2C#N)c1,-3.3
21,COc1ccccc1NC(=O)c1ccccc1NS(C)(=O)=O,-1.12
